Compound activity deposited in PubChem by Broad Institute.
aSyn UTR act: Activators working through SNCA 5'UTR binding (MLPCN); alpha-synuclein 5'UTR reporter, activators screen; activity score, % (tested at 7.5 µM), hits read low; 300,000 compounds, 7.1% hits; AID 1814; in the data active = activity score below about -60%
* marks the source's active call; other numbers are inactive results. These entries were drawn from the full list.

What do the screens show for `Cc1cccc(/C=C(\c2nc3ccccc3[nH]2)S(=O)(=O)c2ccccc2)c1`?
aSyn UTR act: -118*

What do the screens show for `Cc1sc2c(c1C)CN(C(C)(C)C)CN2C(=O)c1ccccc1`?
aSyn UTR act: -64*

How did O=C(Cc1ccccc1)Nc1ccc2c(c1)CCC2 do in these assays?
aSyn UTR act: -105*

What do the screens show for `CN(C)S(=O)(=O)Oc1cccc(C(=O)Nc2ccccc2Cl)c1`?
aSyn UTR act: -91*

How did O=c1/c(=C\c2ccc(F)cc2)sc2n1CCCN=2 do in these assays?
aSyn UTR act: -201*

Results for O=C(CCCc1ccccc1)Nc1ccccc1[N+](=O)[O-] ?
aSyn UTR act: -112*

How did Cc1nnc(SCC(=O)Nc2nc(-c3ccccc3)cs2)n1N do in these assays?
aSyn UTR act: -81*

What do the screens show for `Oc1c(/C=N/Nc2cccc3cccnc23)ccc2ccccc12`?
aSyn UTR act: -164*

What do the screens show for `COc1ccc2nc(/C=N/NC(=O)CCCCCNC(=O)OC(C)(C)C)ccc2c1`?
aSyn UTR act: -70*

Results for Nn1c(SCc2ccccc2)nnc1-c1ccccn1 ?
aSyn UTR act: -70*

Results for Cc1ccccc1C(=O)Nc1cccc(-c2ccc(N3CCOCC3)nn2)c1 ?
aSyn UTR act: -65*

Results for Cc1cccc(-n2ncc3c(NCCCN4CCCC4=O)ncnc32)c1 ?
aSyn UTR act: -143*

What do the screens show for `CCc1ccc(-c2ccc(SCC(=O)NCC3CCCO3)nn2)cc1` (stereo not drawn)?
aSyn UTR act: -94*

How did c1ccc(CSc2ccc(-c3cccs3)nn2)cc1 do in these assays?
aSyn UTR act: -108*

Results for O=C(Nc1nc(COc2ccccc2)cs1)C1CCC1 ?
aSyn UTR act: -103*

Results for COc1ccccc1OCC(=O)Nc1ccc2c(c1)OCO2 ?
aSyn UTR act: -96*

How did CC(C)CSc1nnc2c3ccccc3n(C)c2n1 do in these assays?
aSyn UTR act: -75*

How did Clc1cnc(N/N=C/c2cccs2)c(Cl)c1 do in these assays?
aSyn UTR act: -193*

Results for CN(C)c1ccc(P(=O)(Nc2ccc([N+](=O)[O-])cc2)N2CCOCC2)c(NC(=O)c2cccs2)c1 (stereo not drawn) ?
aSyn UTR act: -66*

What do the screens show for `CCc1cccc2c(C(=O)COC(=O)c3ccccc3)c[nH]c12`?
aSyn UTR act: -186*

How did CC(C)(C)C(=O)/C(=C\c1cccc([N+](=O)[O-])c1)n1cncn1 do in these assays?
aSyn UTR act: -129*

What do the screens show for `O=[N+]([O-])c1ccc2oc(-c3ccccc3)nc2c1`?
aSyn UTR act: -236*

What do the screens show for `COc1ccc2cc(-c3ccn[nH]3)ccc2c1`?
aSyn UTR act: -124*

How did O=C(NC(=S)Nc1ccccc1Br)c1ccco1 do in these assays?
aSyn UTR act: -86*

What do the screens show for `Cn1c(=O)[nH]c2cc3ccccc3cc21`?
aSyn UTR act: 62

Results for Fc1ccc(-c2nnc(-c3ccc(F)cc3)o2)cc1 ?
aSyn UTR act: -185*

What do the screens show for `CN1CCc2c(sc3c2C(=O)NC(c2cn(Cc4ccccc4)c4ccccc24)N3)C1` (stereo not drawn)?
aSyn UTR act: 64

What do the screens show for `O=C(c1ccccc1)c1ccc(-c2ccc(O)cc2)cc1`?
aSyn UTR act: -251*

Results for COc1ccc2c(c1)CCc1c(C(=O)NCc3cccnc3)noc1-2 ?
aSyn UTR act: -91*

How did CC(=O)c1sc(N/N=C/c2cccc([N+](=O)[O-])c2)nc1C do in these assays?
aSyn UTR act: -170*

What do the screens show for `Cc1ccc(-c2cc3nn(-c4ccccc4)c(N)c3c(=O)o2)cc1`?
aSyn UTR act: -96*

How did O=C(Cc1cccs1)Nc1nnc(-c2ccccc2)s1 do in these assays?
aSyn UTR act: -211*

Results for C=C(C)CNC(=O)c1ccc2nc(Cc3ccc(OC)cc3)oc2c1 ?
aSyn UTR act: -178*

What do the screens show for `O=C(Nc1ccc2c(c1)OCO2)c1cccc(Cl)c1`?
aSyn UTR act: -148*

What do the screens show for `O=C(Nc1ccc(Cl)cn1)c1ccccc1[N+](=O)[O-]`?
aSyn UTR act: -77*

Results for O=C(Oc1ccc(-c2cnc3ccccc3n2)cc1)c1ccc(Cl)c([N+](=O)[O-])c1 ?
aSyn UTR act: -129*

Results for Cc1nc(OCC(C)C)c2sc3nc4c(cc3c2n1)COC(C)(C)C4 ?
aSyn UTR act: -130*

How did CCCC1(C)Nc2ccccc2-c2nc3ccccc3n21 (stereo not drawn) do in these assays?
aSyn UTR act: -96*

What do the screens show for `O=C(Nc1cnn(Cc2c(Cl)cccc2Cl)c1)c1ccc([N+](=O)[O-])cc1`?
aSyn UTR act: -65*

What do the screens show for `COc1ccc(CC(=O)Nc2ccc(C(C)=O)cc2)cc1`?
aSyn UTR act: -86*

Results for CNC(=O)NC(=O)C(C)OC(=O)c1c2c(nc3ccccc13)/C(=C/c1cccs1)CC2 (stereo not drawn) ?
aSyn UTR act: -143*

Results for Cc1ccnc(NC(=O)Cc2ccc(-c3ccccc3)cc2)c1 ?
aSyn UTR act: -122*

Results for CCOCC(=O)Nc1c(C(=O)Nc2ccc(OC)cc2OC)oc2ccccc12 ?
aSyn UTR act: -82*

What do the screens show for `COc1ccc(/C=N/NC(=O)c2nc(-c3ccccc3)n(-c3ccccc3)n2)c(O)c1`?
aSyn UTR act: 87

How did O=[N+]([O-])c1cccc(C2Nc3cccc4cccc(c34)N2)c1 do in these assays?
aSyn UTR act: -72*
